Among the test systems are SR leukemia; RPMI-8226 leukemia; OVCAR-8 ovarian; OVCAR-4 ovarian; SK-OV-3 ovarian; IGROV1 ovarian; HS 578T breast; NCI/ADR-RES ovarian; OVCAR-3 ovarian; OVCAR-5 ovarian.
What all share (assay): NCI-60 one-dose screen, 48 h (100 = growth as untreated, 0 = no growth, -100 = all killed)
Conditions in all cases: 10 µM

The panel holds about 83,000 compounds, 20% with a hit somewhere; the sample as a whole holds those more often.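 Note: values are percent growth. 100 is the growth of untreated cells, values between 100 and 0 indicate rising inhibition; between -100 and 0 indicates cell death.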 A number with no mark means an inactive call. Calls of active or inactive are those of the source. How the source made its calls: active means growth percent below 10; inactive means the rest.

In PubChem BioAssay (NCI) one finds growth data, which are given here for 16 molecules.

As to `CCN(CC)CC(=O)N(CC)c1ccc(C)c(Cl)c1`, the growth with SR leukemia is 82.3%; in the experiment on RPMI-8226 leukemia it was 97.2%; with OVCAR-8 ovarian, 94.4%; with OVCAR-4 ovarian it was 107%; with SK-OV-3 ovarian it was 93.1%; with IGROV1 ovarian, 101%. Moreover, the growth is 100% with HS 578T breast and 102% with NCI/ADR-RES ovarian.
Take `COc1cc(C2C(C#N)=C(N)Oc3cc(O)ccc32)cc(OC)c1OC` (stereo unspecified): the growth is 11.4% with SR leukemia; 15.5% in the experiment on RPMI-8226 leukemia; 34.4% in the experiment with OVCAR-8 ovarian; 49.7% in the experiment on OVCAR-4 ovarian; 44.2% with SK-OV-3 ovarian; 34.9% in the experiment on IGROV1 ovarian. In addition, the growth in the experiment on HS 578T breast is 20%; in the experiment with NCI/ADR-RES ovarian, 38.4%.
As to `CCn1cc(C(=O)O)c(=O)c2cc(F)c(N3CCNCC3)cc21`, the growth is 100% with SR leukemia; 104% with RPMI-8226 leukemia; 97% in the experiment on OVCAR-8 ovarian; 111% in the experiment on OVCAR-4 ovarian; 113% in the experiment with SK-OV-3 ovarian; 114% in the experiment on OVCAR-3 ovarian. Besides, the growth with HS 578T breast was 111%; in the experiment with NCI/ADR-RES ovarian, 110%.
Turning to `CC(C)C1=C(O)C2=C(C(=O)C1=O)[C@@]1(C)CCCC(C)(C)[C@@H]1CC2`, the growth in the experiment with SR leukemia was 48%; in the experiment on RPMI-8226 leukemia, 55.2%; in the experiment with OVCAR-8 ovarian, 70%; in the experiment on OVCAR-5 ovarian it was 108%; with OVCAR-3 ovarian, 61%; in the experiment on HS 578T breast it was 85%. In the experiment on NCI/ADR-RES ovarian, the growth is 39.7%.
`O=C(CCc1nnc2sc(-c3cc(O)c(O)c(O)c3)nn12)c1nc2ccccc2[nH]1`: the growth with SR leukemia is 49.6%; in the experiment on RPMI-8226 leukemia, 87%; in the experiment with OVCAR-8 ovarian, 94.7%; in the experiment on OVCAR-5 ovarian, 117%; in the experiment on SK-OV-3 ovarian, 104%; in the experiment on IGROV1 ovarian it was 109%. The growth was 119% in the experiment on OVCAR-3 ovarian, 88.2% with HS 578T breast and 94.2% in the experiment with NCI/ADR-RES ovarian.
For `CCOC(=O)c1cc(C(=O)c2ccc(F)cc2F)n2ccccc12`, the growth with SR leukemia was 73%; in the experiment with RPMI-8226 leukemia it was 77.6%; in the experiment on OVCAR-8 ovarian it was 88%; in the experiment on OVCAR-4 ovarian it was 97.8%; in the experiment with SK-OV-3 ovarian it was 88.7%; in the experiment on IGROV1 ovarian it was 82.3%. In addition, the growth with OVCAR-3 ovarian was 103%; in the experiment with HS 578T breast, 93.2%; in the experiment with NCI/ADR-RES ovarian it was 88.5%.
As to `CCOC(=O)c1cc(C(=O)c2cc(OC)c(OC)c(OC)c2)n2ccc(-c3cc[n+](CC(=O)c4cc(OC)c(OC)c(OC)c4)cc3)cc12`, the growth with SR leukemia was -16.4% (active); in the experiment on RPMI-8226 leukemia, -22.2% (active); in the experiment on OVCAR-8 ovarian, 7.09% (active); in the experiment on OVCAR-4 ovarian, -33.2% (active); in the experiment with SK-OV-3 ovarian, 99.3%; in the experiment on IGROV1 ovarian, 83.2%. Further, the growth is 82% with OVCAR-3 ovarian, 69.4% with HS 578T breast and 94.4% with NCI/ADR-RES ovarian.
On to `NC(=O)c1cccc(-n2ccc3cc(NC(=O)Nc4ccc(Cl)c(C(F)(F)F)c4)ccc32)n1`, for which the growth in the experiment with SR leukemia was 91.1%; in the experiment with RPMI-8226 leukemia, 70.5%; in the experiment on OVCAR-8 ovarian it was 72.1%; in the experiment on OVCAR-4 ovarian, 77.6%; in the experiment with SK-OV-3 ovarian, 94.8%; in the experiment with IGROV1 ovarian it was 74.5%. Besides, the results for the growth in the experiment on OVCAR-3 ovarian, in the experiment on HS 578T breast and in the experiment on NCI/ADR-RES ovarian were 94.7%, 46.5% and 82%, respectively.
In the case of `CCN(CC)CCNc1ccc(C)c2sc3cc(Cl)ccc3c(=O)c12`, the growth was -30.4% (active) in the experiment on SR leukemia; -4.34% (active) in the experiment with RPMI-8226 leukemia; 45.9% with OVCAR-8 ovarian; 52.1% in the experiment with OVCAR-4 ovarian; 64.2% in the experiment on SK-OV-3 ovarian; 20.4% in the experiment on IGROV1 ovarian. The growth in the experiment with OVCAR-3 ovarian is 59.1%; with HS 578T breast, 43.3%; in the experiment with NCI/ADR-RES ovarian, 51.1%.
In the case of `COc1cc2c(cc1NC(=O)C(Cl)Cl)-c1ccc(NC(=O)C(Cl)Cl)cc1C2`, the growth in the experiment with SR leukemia was 86.4%; in the experiment on RPMI-8226 leukemia, 1.01% (active); in the experiment with OVCAR-8 ovarian, -22.8% (active); with OVCAR-5 ovarian it was 10.2%; with SK-OV-3 ovarian, 56.3%; in the experiment with IGROV1 ovarian it was 43.1%. The growth in the experiment with OVCAR-3 ovarian is -44.6% (active); with HS 578T breast it was 13.6%; in the experiment on NCI/ADR-RES ovarian, -39.2% (active).
As to `O=C(/C=C/c1cccc(B(O)O)c1)c1cccc(B(O)O)c1`, the growth is 3.2% (active) with SR leukemia; 48.2% with RPMI-8226 leukemia; -12.2% (active) with OVCAR-8 ovarian; 53.9% with OVCAR-4 ovarian; 3.23% (active) with SK-OV-3 ovarian; 26.7% with IGROV1 ovarian. The growth in the experiment on OVCAR-3 ovarian is -28.2% (active); with HS 578T breast, 16.9%; in the experiment on NCI/ADR-RES ovarian, 8.08% (active).
With `CN(C)CCOc1ccc(-c2nc3sccn3c2-c2ccnc(S(C)(=O)=O)n2)cc1`, the growth with SR leukemia is 109%; in the experiment on RPMI-8226 leukemia, 89.6%; in the experiment with OVCAR-8 ovarian, 106%; in the experiment with OVCAR-4 ovarian it was 95.9%; in the experiment on SK-OV-3 ovarian, 88.6%; with IGROV1 ovarian it was 115%. Further, the values for the growth in the experiment on OVCAR-3 ovarian, in the experiment on HS 578T breast and in the experiment on NCI/ADR-RES ovarian were 115%, 101% and 102%, respectively.
Turning to `COc1ccc2c(c1)CC=C1[C@@H]2CC[C@]2(C)C(=O)/C(=N/O)C[C@@H]12`, the growth is 74.6% in the experiment with SR leukemia; 83.8% in the experiment on RPMI-8226 leukemia; 102% in the experiment with OVCAR-8 ovarian; 86.1% in the experiment with OVCAR-5 ovarian; 116% in the experiment with SK-OV-3 ovarian; 106% in the experiment on OVCAR-3 ovarian. Besides, the growth in the experiment with HS 578T breast and with NCI/ADR-RES ovarian was 90.3% in each case.
In the case of `OC(CCN1CCCC1)(c1ccccc1)C1CCCCC1` (stereo unspecified), the growth is 123% with SR leukemia; 114% in the experiment on RPMI-8226 leukemia; 104% in the experiment with OVCAR-8 ovarian; 104% in the experiment on OVCAR-4 ovarian; 120% in the experiment with SK-OV-3 ovarian; 105% with OVCAR-3 ovarian. The growth with HS 578T breast was 103%; with NCI/ADR-RES ovarian, 105%.
In the case of `COc1cc(-c2csc(NC(=O)Nc3ccc(Cl)c(C(F)(F)F)c3)n2)cc(OC)c1OC`, the growth in the experiment on SR leukemia was 0.909% (active); in the experiment with RPMI-8226 leukemia it was -7.41% (active); in the experiment with OVCAR-8 ovarian, 4.2% (active); in the experiment on OVCAR-4 ovarian, -1.69% (active); with SK-OV-3 ovarian, 2.04% (active); with IGROV1 ovarian it was 25.2%. Moreover, the growth is -19% (active) in the experiment on OVCAR-3 ovarian, 16.8% in the experiment on HS 578T breast and -8.03% (active) in the experiment on NCI/ADR-RES ovarian.
As to `CC(=O)OC1CC2C(C)(C)CCC[C@]2(C)C2=C1C(O)=C(C(C)C)C(=O)C2=O` (stereo partly specified), the growth in the experiment with SR leukemia was 2.66% (active); in the experiment with RPMI-8226 leukemia, 4.43% (active); in the experiment on OVCAR-8 ovarian, 13.4%; in the experiment with OVCAR-5 ovarian, -39.3% (active); with SK-OV-3 ovarian it was 19.3%; with OVCAR-3 ovarian, -54% (active). For the same molecule, the growth was 28.9% in the experiment with HS 578T breast and 3.62% (active) with NCI/ADR-RES ovarian.
